# Experimental data as given in the OligoGym collection.
# Target: CCNA1
# Assay: pooled miR-30 sensor sort-seq; sequence = guide strand
# Conditions: shRNA
# Note: reference of the scale not given here.
row,Sequence,sensor-assay potency score (higher = more potent)
1,TAACAGTTGTCGTTTTGTGTAT,-0.217
2,TAGAACTTTCAGAAGCAAGTGT,0.493
3,TTTTGTGTATGTATCATCGGTG,0.2
4,TTGCTTGCTGAGGTCGATGGGG,-0.835
5,TTTGTGTATGTATCATCGGTGA,-0.746
6,TATATCTCTTCATATTTCGAAG,-1.14
7,TGATATAGACAAACTCGTCTAC,0.267
8,TAATTGCTTGCTGAGGTCGATG,-1.07
9,TTTCACTTAATGAATACCCTGT,1.11

# Target: CCNG1
# Assay: as above
# Conditions: shRNA
row,Sequence,sensor-assay potency score (higher = more potent)
1,TTCAGTTGAGCTTCTAGTCTTT,0.39
2,TTGACTTTCCAACACACCTTCT,-0.557
3,TTTGACTTTCCAACACACCTTC,0.153
4,TCTGAAGACATTCTATTCCTTC,-0.269
5,TTCTGTTAACTCTACACACTTC,-0.348
6,TTAGTCTCAAACCACAGACCTT,-1.23
7,TTCAACTTCTGAACATTTGGTT,0.69
8,TTAGCTTTGATTTGAATGCTTC,0.215
9,TTCATTTTAGACAGGAATCTGT,0.0756
10,TTAACTCTACACACTTCTGTGC,0.175
11,TTTGGATACAAGCTCTTGCCAG,-0.48
12,TTGGCTGACATCTAGACTCCTG,0.244
13,TAGTCTCAAACCACAGACCTTT,-0.816
14,TAGCATTTCACATTTAGGCTTT,0.478
15,TTTAGACAGGAATCTGTCCAGT,-0.19
16,TTTTAGACAGGAATCTGTCCAG,0.0176
17,TACATTTGTGAAATGTTGCTTT,0.17
18,TTAGTCTTGCAGTCATTCTGAG,-0.381
19,TTCTATTGATTTTACAGCCAAA,-1.32
20,TAGTCTTGCAGTCATTCTGAGG,-1.44
21,TTGGATACAAGCTCTTGCCAGA,-0.511

# Target: CD180
# Assay: as above
# Conditions: shRNA
row,Sequence,sensor-assay potency score (higher = more potent)
1,TTTAACATTATTGCCATTGAAG,-1.17
2,TGAAGTAGGTTGGTCTTCGTGA,-0.298
3,TTGGTCTTCGTGATAGTCCCAT,0.105
4,TTGTGTTTGGTAGAGTGTCAGG,-0.807
5,TACACTGAGAACTAATTTCTTG,-0.423
6,TTTAACTGCAAAAAATAGCAGA,-0.349
7,TAGAGATGTAGTGTATAGCATT,-1.05
8,TTGAGTTGCAGACTGCAGCAGT,0.0591
9,TAGTAGAGTTCTGCAGACCATT,-1.3
10,TAAATTAATGGTGCTCTGCTGG,-0.664
